# Compound activity as filed in PubChem.
# ELG1 genotox – genotoxicity induction in ELG1-luciferase HEK293T cells | HEK293T ELG1-luciferase reporter, luminescence, 16 h | Potency, µM (doses to about 46 µM), for inactives: at the top dose activity change, positive = activation, most hits filed as activators | 1.3% of 330,000 active | AID 504466; further: % of control where 0% means no effect; nearly all actives have a fitted effect of over 60% in size
#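 Cells (2,000/well) expressing the ELG1-luciferase fusion are dosed by pin tool and kept 16 hr at 37 °C, 5% CO2. Signal comes from ONE-Glo luciferase reagent after 30 min at room temperature.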
# A-T KAP1 phos – potential ataxia-telangiectasia treatment; Potency, µM (titrated, usually from 57.5 µM), inactives show at the highest dose activation, actives largely listed as activators; F2112 A-T fibroblasts, KAP-1 phosphorylation AlphaLISA; neocarzinostatin DNA damage 30 min before lysis; 0.19% of 320,000 active; AID 485349; further: % of control where 0% means no effect; nearly all actives have a fitted effect of over 45% in size
#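 ATM-like activity read as KAP-1 phosphorylation via AlphaLISA donor/acceptor antibody pairs after lysis and 6 hr at 25C. Cells were ATM-null patient fibroblasts (F2112, hTERT), dosed 60 min, then exposed to the DSB inducer NCS for 30 min.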
# p53 reactivation – restores transcriptional activity of mutant p53; H1299 p53-A138V BP100-luciferase reporter, luminescence, 24 h; Potency, µM (highest dose often 92.2 µM), for the others: at the top dose activity change, positive = activation, usual class: activators; 0.063% of 320,000 active; AID 504706; further: % of control where 0% means no effect; nearly all actives have a fitted effect of over 45% in size
#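 H1299 (p53-null), stable ts p53-A138V + BP100-Luc; 1000 cells/well, Opti-MEM/10% FBS; cpd 4 pt, 1:5; 24 h, 37 deg C, 5% CO2; detection reagent 10 min RT; luminescence.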
# ELG1 repair inh – ELG1-dependent DNA repair inhibition; AID 504467; 2.3% of 330,000 active; HEK293T ELG1-luciferase reporter, luminescence, 16 h; DNA damage induced by 5-fluorouridine; Potency, µM (titrated, usually from 46.1 µM), inactives show at the top dose activity change, negative = inhibition, most hits filed as inhibitors; further: on the % scale 0 is the no-effect control and ±100 the full control effect; nearly all actives have a fitted effect of over 55% in size
#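 In this reporter screen, reduction of luminescence relative to DMSO vehicle indicated activity. Compounds and 5-fluorouridine were added together to 2,000 cells per well, incubated for 16 hr at 37 °C, then developed with ONE-Glo.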
# SW480 rereplic – DNA re-replication induction in SW480 cells | Potency, µM (top dose mostly 46.1 µM), without a hit: at the highest dose re-replication activation, actives largely listed as activators | 1.8% of 340,000 active | SW480 DNA re-replication, Hoechst DNA content imaging, 48 h | AID 624297; further: % of control where 0% means no effect; nearly all actives have a fitted effect of over 55% in size
#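 Quantitative HTS format with DMSO vehicle controls; 48 hr drug incubation at 37 C, then 40 min Hoechst staining and scanning imager measurement at 405 nm excitation.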
# MCF10A rerep – DNA re-replication induction in MCF 10a cells; MCF 10A DNA re-replication, Hoechst nuclear intensity, 48 h; Potency, µM (titrated, usually from 46.1 µM), inactives show at the highest dose activity, positive = re-replication, hits mostly activators; 2.9% of 350,000 active; further: % of control where 0% means no effect; nearly all actives have a fitted effect of over 50% in size
# Numbers without * were called inactive; ? = inconclusive; . = no result shown; [ ] = remark or other dose. The list is not random: actives were taken first. Their share in the collection is about 7.1%. The call rests on the fitted dose curve; in most records, active means well fitted curve in the direction sought with a large enough effect; inconclusive means small, poorly fitted or top-dose-only effect, or another doubt; inactive means no such curve, though single readings can be large; an effect the other way counts as inactive or inconclusive. Potency means the concentration at half of the fitted maximal effect.
SMILES,ELG1 genotox,A-T KAP1 phos,p53 reactivation,ELG1 repair inh,SW480 rereplic,MCF10A rerep
CCCS(=O)(=O)Nc1ccc(Nc2c3ccccc3nc3ccccc23)c(OC)c1,.,.,.,.,7.31µM*,21.0%
CC(C)(C)c1ccc(Oc2ccc(NC(=O)c3cccs3)cn2)cc1,-8.9%,2.1%,7.6%,6.51µM*,-1.4%,?
CC(=O)C1=C(O)C(=O)N(c2ccccn2)C1c1ccccc1[N+](=O)[O-] (configuration not stated),0.8%,4.5%,8.9%,-1.2%,20.6µM*,?
Cc1ccc(C(=O)NC2c3ccccc3-c3ccccc32)cc1,0.0%,1.4%,-32.9%,?,13µM*,-0.5%
CC(NCc1ccc(S(N)(=O)=O)cc1)C(=O)Nc1ccc([N+](=O)[O-])cc1Cl (configuration not stated),-2.0%,0.7%,-5.4%,23.1µM*,4.4%,-5.0%
CSCCC(NC(=O)c1cccc(C)c1)C(=O)Nc1sccc1C(N)=O (configuration not stated),-0.8%,6.5%,-5.8%,-2.6%,-9.6%,3.7%
O=C(Nc1ccc(Cl)cc1)P(=O)(O)c1ccccc1,.,.,.,.,-0.6%,-0.4%
COc1ccc(OC)c(-c2nnc3n2N=C(c2ccc(OC)c(OCC4CC4)c2)CS3)c1,-1.7%,-5.6%,1.6%,?,2.31µM*,?
CCN(CC)c1ccc(-n2c(C)c(C(C)=O)c(C(C)=O)c2C)cc1,-33.5%,-4.3%,-1.6%,10.3µM*,-11.6%,14.5%
C=Cc1cc2c(cc1O)CCC1C2CCC2(C)C(O)CCC12 (configuration not stated),.,.,.,.,?,10.3µM*
Cc1ccc(NC(=O)C2CCC(CNC(=O)[C@@H]3Cc4ccccc4CN3)CC2)c(C)c1 (some centres not stated),12.0%,13.9%,27.5%,18.0%,9.6%,18.8%
CCN1CCN(CCNC(=O)c2ccc(/C=C3/Sc4ccccc4N(Cc4ccccc4C)C3=O)cc2)CC1,-11.8%,-9.6%,-6.5%,?,7.31µM*,18.4µM*
CCN(CC)c1ccc2cc(C(N)=O)c(=N)oc2c1,?,28.5%,-3.1%,?,?,18.4µM*
Cc1cc(C)c(S(=O)(=O)/N=C2\C=C(Nc3ccc(C(=O)O)cc3)C(=O)c3ccccc32)c(C)c1,-33.7%,-1.0%,-18.8%,3.26µM*,?,16.7%
CCN(CC(=O)NCc1ccc(F)cc1)C(=O)CN1CCN(c2ccc(OC)cc2)CC1,-4.3%,2.4%,-1.3%,-13.8%,-16.8%,-8.2%
CN(C(=S)Oc1ccc(C(=O)Nc2ccccc2)cc1)c1ccccc1,-0.5%,3.1%,2.3%,18.4µM*,?,16.7%
Cc1cccc(C)c1NC(=O)COC(=O)c1cc(-c2cccnc2)nc2ccccc12,1.0%,-0.6%,-7.8%,-18.6%,-0.2%,11.6µM*
O=C(COC(=O)c1ccccc1OCc1ccccc1Cl)NCC1CCCO1 (configuration not stated),-2.4%,3.9%,4.2%,?,-4.8%,1.1%
Cc1ccc(-c2cc(C(F)F)n3ncc(C(=O)N4CCc5ccccc54)c3n2)cc1,16.1%,-3.1%,12.9%,20.6µM*,7.31µM*,2.59µM*
COc1ccc(NS(=O)(=O)c2cccc(C(=O)NNC(=O)CNC(=O)c3ccccc3F)c2)cc1,1.3%,2.5%,2.2%,-3.5%,2.2%,-1.6%
COc1cccc(N2CCN(C(=O)CCCCCNc3nc(=S)[nH]c4ccccc34)CC2)c1,-14.6%,2.3%,-3.4%,18.3µM*,?,28.3%
CC(OC(=O)CC(C)c1ccccc1)C(=O)Nc1ccc(Cl)cn1 (configuration not stated),-0.5%,14.4%,0.7%,15.1%,-3.4%,4.5%
Cc1cc(S(=O)(=O)NCCCN2CCOCC2)ccc1Br,0.3%,2.7%,-3.7%,2.1%,1.2%,7.2%
CCCN1CCN(S(=O)(=O)c2ccc3c(c2)CCC(=O)N3)CC1,0.2%,-3.0%,4.7%,16.0%,-17.0%,9.4%
COc1cccc(C(=O)NCCS(=O)(=O)N(C)Cc2ccccc2)c1,-2.3%,2.6%,0.3%,7.0%,0.7%,3.0%
SMILES,ELG1 genotox,A-T KAP1 phos,p53 reactivation,ELG1 repair inh,SW480 rereplic,MCF10A rerep
CC1Nc2ncnc(N3CCN(c4ccccc4)CC3)c2N(Cc2ccc(Br)cc2)C1=O (configuration not stated),-10.2%,4.4%,-12.6%,?,5.7%,16.4µM*
CCn1c(SCc2cccc(F)c2)nnc1-c1ccncc1,-2.7%,4.47µM*,-3.7%,2.59µM*,?,0.6%
CCOC(=O)c1c(OCC)[nH]c2c1cc(O)c1ccccc12,-15.8%,-3.9%,19.1%,20.6µM*,-0.7%,7.4%
COc1cccc(C(=O)N2CCN(c3ccc(N4CCOCC4)nn3)CC2)c1,2.1%,1.8%,-0.5%,?,-4.8%,-1.1%
CN1C(=O)C(=O)/C(=C(/O)c2ccc(Br)cc2)C1c1ccccc1F (configuration not stated),0.5%,3.5%,0.5%,-1.1%,-2.0%,-0.2%
CC1CN(C(=O)COC(=O)Cc2c(Cl)cccc2Cl)CC(C)O1 (configuration not stated),-0.1%,4.0%,-5.2%,12.0%,4.4%,8.5%
Cc1ccc(C(=O)NCCCNC(=O)Cc2ccccc2)cn1,-0.4%,8.9%,2.8%,8.1%,-34.8%,2.1%
CC1=CC(C)(C)Nc2ccc(OC(=O)c3ccco3)cc21,22.7%,1.9%,-19.8%,?,18.4µM*,4.11µM*
CCC/C(O)=C1\C(=O)CC(C)(C)CC1=Nc1ccc(OC)cc1OC,-3.2%,5.1%,-0.7%,?,18.4µM*,20.6µM*
Cc1ccc(S(=O)(=O)n2cc(C=O)c3ccccc32)cc1,-8.7%,18.2%,3.0%,?,?,98.0%
N#Cc1cc(-c2ccccc2)nc(N2CCNCC2)n1,-0.2%,31.6µM*,-9.4%,8.3%,-8.4%,4.4%
COc1cc2c(cc1OC)C(=O)N1[C@H]3c4cc(C)ccc4OC[C@@H]3[C@H](c3ccccc3)[C@]1(C)C(=O)N2,0.1%,-6.6%,3.6%,?,13µM*,14.6µM*
CC1CN(C(=O)c2ccccc2NS(=O)(=O)c2ccc(Cl)cc2)CC(C)O1 (configuration not stated),3.0%,29.7%,-8.2%,-1.9%,-1.5%,?
